Experimental data from PubChem BioAssay (NCATS).
Several values for one entry are separate records, joined by “and”; a condition that tells them apart may be missing. Equal values may be shown once. Records with an inconclusive call do not appear. Activity calls are given as the source filed them. Unless noted, the call rests on the fitted dose curve.

What was measured:
[1] = biological target: Glucocorticoid receptor (Homo sapiens) (UniProt P04150); experiment: qHTS assay for small molecule antagonists of glucocorticoid receptor signaling (AID 588533; active means well fitted inhibition curve with a large enough effect in the signal ratio, with a control signal flat, not every such curve was filed as active; the % refers to the signal ratio;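 further: cells stimulated with 2 nM dexamethasone as agonist; on the % scale 0 is the no-effect control and ±100 the full control effect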); details: HeLa MMTV-bla, GRE beta-lactamase ratio, antagonist mode, 18 h; series mostly up to 76.8 µM
In short: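 Antagonist-mode qHTS: compound titrations added to GRE-bla HeLa cells, then dexamethasone 2 nM final; 18 h, 37 C. CCF4 FRET fluorescence normalized to dexamethasone and DMSO; IC50 from Hill fit.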

[2] = biological target: Peroxisome proliferator-activated receptor gamma (Homo sapiens) (UniProt P37231); experiment: qHTS assay for small molecule agonists of peroxisome proliferator-activated receptor gamma signaling (AID 588536; active means well fitted curve in the direction sought with a large enough effect in the signal ratio, with a control signal flat, not every such curve was filed as active; the % refers to the signal ratio;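 further: 0% = DMSO basal wells and 100% = rosiglitazone at 2 µM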); details: HEK293 PPARg-UAS-bla, beta-lactamase ratio, 16 h, percent of rosiglitazone response, DMSO as zero; series mostly up to 76.7 µM
In short: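 Beta-lactamase reporter read-out: CCF4 fluorescence (ex 405, em 460/530 nm) after 2 h at RT. HEK293 GeneBLAzer cells were treated for 16 h at 37 C. Hill fits gave EC50 and efficacy versus 2 uM rosiglitazone (100%) and DMSO (0%).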

[3] = biological target: Vitamin D3 receptor (Homo sapiens) (UniProt P11473); experiment: qHTS assay for small molecule antagonists of vitamin D receptor signaling (AID 588541); details: HEK293T VDR-UAS-bla, beta-lactamase ratio, antagonist mode; series mostly up to 76.7 µM;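 further: receptor activated by calcitriol during compound treatment; on the % scale 0 is the no-effect control and ±100 the full control effect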
In short: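 Antagonist-mode beta-lactamase reporter assay: HEK293T VDR-UAS-bla cells were exposed to titrated compound alongside 1-alpha,25-dihydroxyvitamin D3 at 3 nM final for 16 h. Values were normalized to the 50 nM agonist control and DMSO basal, with IC50 and efficacy from Hill equation fits.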

[4] = biological target: Vitamin D3 receptor (Homo sapiens) (UniProt P11473); experiment: qHTS assay for small molecule agonists of vitamin D receptor signaling (AID 588543); details: HEK293T VDR-UAS-bla, beta-lactamase ratio, 16 h; series mostly up to 76.8 µM;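 further: 0% = DMSO basal and 100% = reference agonist control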
In short: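 qHTS in agonist mode: compound titrations stimulate a VDR-driven β-lactamase reporter in HEK293T cells over 16 h at 37 °C. Response normalized to 50 nM 1α,25-dihydroxyvitamin D3 = 100%, DMSO = 0%; Hill fitting gives EC50 and maximal response.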

[5] = qHTS assay for small molecule agonists of retinoid X receptor alpha signaling (AID 588544); details: HEK293T RXRa-UAS-bla, beta-lactamase reporter, 18 h; 530 nm emission
[6] = biological target: Thyroid hormone receptor beta (Homo sapiens) (UniProt P10828); experiment: qHTS assay for small molecule agonists of thyroid hormone receptor beta signaling (AID 588545); details: TR-UAS-bla GripTite HEK 293, beta-lactamase ratio, agonist mode, 18 h, percent of T3 response, DMSO as zero; series mostly up to 76.7 µM;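 further: 0% = DMSO only and 100% = 10 nM T3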
In short: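 Efficacy and EC50 values derive from Hill fits of qHTS titration data, normalized to 10 nM T3 and DMSO-only wells. HEK 293 reporter cells were stimulated for 18 hrs at 37 C, with beta-lactamase activity measured by CCF4 fluorescence.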

[7] = qHTS assay for small molecule antagonists of retinoid X receptor alpha signaling (AID 588546; active means well fitted inhibition curve with a large enough effect in the signal ratio, with a control signal flat, not every such curve was filed as active; the % refers to the signal ratio; further: potency means the concentration at half of the fitted maximal effect); details: HEK293T RXRa-UAS-bla, beta-lactamase ratio, antagonist mode; measured here: W530 green channel, cytotoxicity proxy
In short: (§1)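 Beta-lactamase reporter inhibition, read as CCF4 fluorescence ratio (ex 405, em 460/530 nm) after 2 h at RT. HEK293T UAS-bla cells, 2500/well, were stimulated with 9-cis-RA at 500 or 100 nM final alongside test compound for 18 h at 37 C.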

[8] = biological target: Retinoic acid receptor RXR-alpha (Homo sapiens) (UniProt P19793); experiment: as above; details: HEK293T RXRa-UAS-bla, beta-lactamase ratio, antagonist mode
In short: as §1

[9] = biological target: Thyroid hormone receptor beta (Homo sapiens) (UniProt P10828); experiment: qHTS assay for small molecule antagonists of thyroid hormone receptor beta signaling (AID 588547; active means well fitted inhibition curve with a large enough effect in the signal ratio, with a control signal flat, not every such curve was filed as active; the % refers to the signal ratio;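 further: cells stimulated with 0.4 nM T3 agonist during compound exposure; on the % scale 0 is the no-effect control and ±100 the full control effect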); details: TR-UAS-bla HEK293, beta-lactamase ratio, antagonist mode, 18 h
In short: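 Inhibition of T3-driven (0.4nM final) beta-lactamase reporter activity was measured over 0.59 nM to 92 uM compound after 18 h at 37 C. The cells were GripTite HEK293 TR-UAS-bla in charcoal/dextran-stripped serum, with CCF4 ratio read-out and IC50 from Hill fits.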

[10] = biological target: Voltage-gated inwardly rectifying potassium channel KCNH2 (Homo sapiens) (UniProt Q12809); experiment: qHTS Assay for Small Molecule Inhibitors of the Human hERG Channel Activity (AID 588834; active means well fitted curve in the direction sought with a large enough effect; an effect the other way counts as inactive or inconclusive;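 further: U2OS cells transduced with hERG by BacMam; top concentration of the series differs between compounds; on the % scale 0 is the no-effect control and ±100 the full control effect; lower thallium flux fluorescence means stronger hERG block; nearly all actives have a fitted effect of over 50% in size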); details: U2OS BacMam hERG, FluxOR thallium flux fluorescence; series mostly up to 46.1 µM
In short: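 Cells were infected with hERG-BacMam virus for 4 hrs at room temperature, grown overnight, then seeded at 2000/well. After dye loading and roughly 10 min compound treatment, thallium influx was triggered and fluorescence recorded.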

[11] = biological target: Luciferin 4-monooxygenase (Photinus pyralis) (UniProt P08659); experiment: Biochemical firefly luciferase enzyme assay for NPC (AID 624030; active means well fitted curve in the direction sought with a large enough effect; an effect the other way counts as inactive or inconclusive; further: nearly all actives have a fitted effect of over 70% in size; further: potency means the concentration at half of the fitted maximal effect); details: purified P. pyralis luciferase, luminescence, 5 min; series mostly up to 58.6 µM
In short: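 Direct inhibition of firefly luciferase enzyme (10 nM final, 50 mM Tris Acetate) assessed by luminescence within 5 minutes. Percent activity scaled between DMSO and PTC124 positive control, with concentration-effect curves classified by fit quality and response.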

[12] = biological target: Glutaminase kidney isoform, mitochondrial (Homo sapiens) (UniProt O94925); experiment: qHTS for Inhibitors of Glutaminase (GLS): LOPAC Validation (AID 624146; active means well fitted curve in the direction sought with a large enough effect; an effect the other way counts as inactive or inconclusive;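 further: glutamate product detected by oxidase and peroxidase coupled Amplex red fluorescence gain; on the % scale 0 is the no-effect control and ±100 the full control effect; nearly all actives have a fitted effect of over 60% in size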); details: glutaminase enzyme activity inhibition; series mostly up to 46.1 µM
In short: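 Enzyme dispensed in phosphate buffer (45 mM, pH 8.2, 0.02% Tween-20), compounds pinned in, then 1 mM L-glutamine solution and the glutamate oxidase–HRP–Amplex Red mix added; fluorescence read immediately and again after 30 min at room temperature.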

[13] = biological target: Glucocorticoid receptor (Homo sapiens) (UniProt P04150); experiment: qHTS assay for small molecule agonists of glucocorticoid receptor signaling (AID 588532; active means well fitted curve in the direction sought with a large enough effect in the signal ratio, with a control signal flat; the % refers to the signal ratio;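 further: 100% = dexamethasone at 0.1 µM and 0% = DMSO only wells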); details: HeLa MMTV-bla, beta-lactamase ratio, agonist, 18 h; stronger effect = higher value; percent of dexamethasone control, DMSO zero
In short: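 Using MMTV-bla HeLa cells in medium with 1% stripped FBS and 25 mM HEPES, compounds were titrated and incubated overnight-length (18 h). Beta-lactamase cleavage of CCF4 was quantified by dual-emission fluorescence.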

[14] = S16 Schwann cell PMP22 intronic element beta-lactamase assay (AID 624044); details: S16 rat Schwann cells, PMP22 element beta-lactamase FRET, 24 h; series mostly up to 38.3 µM; further: nearly all actives have a fitted effect of over 15% in size; further: potency means the concentration at half of the fitted maximal effect
In short: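 Beta-lactamase reporter under a PMP22 intronic regulatory element in stable S16 rat Schwann cells; 24 h compound exposure. 460 nm blue signal normalized between DMSO (0%) and potassium clavulanate, with 535 nm FRET tracking viability; curves classed by r2 and response.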

[15] = S16 Schwann cell viability assay (CellTiter-Glo assay) (AID 624031; active means well fitted curve in the direction sought with a large enough effect; an effect the other way counts as inactive or inconclusive;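 further: native untransfected S16 rat Schwann cells; plate controls were DMSO-treated cells for no effect and cell-free wells for full effect; nearly all actives have a fitted effect of over 70% in size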); details: S16 rat Schwann cells viability, 24 h; series mostly up to 57.5 µM
In short: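 Counter-screen for cytotoxicity: parental S16 rat Schwann cells lacking the PMP22 reporters, treated 24 h with compound, viability from cellular ATP by CellTiter-Glo luminescence, normalized to DMSO (0%) and no-cell wells.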

[16] = biological target: Bile acid receptor (Homo sapiens) (UniProt Q96RI1); experiment: qHTS assay for small molecule antagonists of farnesoid X receptor signaling (AID 588526); details: HEK293T FXR-UAS-bla, beta-lactamase ratio, antagonist mode; series mostly up to 76.7 µM; further: on the % scale 0 is the no-effect control and ±100 the full control effect
In short: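 Beta-lactamase reporter antagonist mode: HEK293T FXR-UAS-bla cells, titrated compound, CDCA stimulation, 16 h 37 C, CCF4 dye 2 h RT. Data normalized to CDCA 50 uM and DMSO; Hill-fit IC50.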

[17] = qHTS assay for small molecule antagonists of peroxisome proliferator-activated receptor delta signaling (AID 588535; active means well fitted inhibition curve with a large enough effect in the signal ratio, with a control signal flat, not every such curve was filed as active; the % refers to the signal ratio;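 on max response: cells co-treated with a PPAR-delta agonist as stimulator during compound exposure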); details: HEK293T PPARd-UAS-bla, beta-lactamase FRET ratio, 18 h; 460 nm channel
In short: (§2)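 Titrations were run on PPAR-delta-UAS-bla HEK293T cells in charcoal/dextran-stripped serum, incubated 18 h at 37 C. CCF4 fluorescence (460/530 nm) after 2 h RT; Hill equation yields IC50 and maximal response.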

[18] = biological target: Peroxisome proliferator-activated receptor delta (Homo sapiens) (UniProt Q03181); experiment: as above; details: HEK293T PPARd-UAS-bla, beta-lactamase FRET ratio, 18 h; series mostly up to 76.7 µM
In short: as §2

[19] = biological target: Peroxisome proliferator-activated receptor gamma (Homo sapiens) (UniProt P37231); experiment: qHTS assay for small molecule antagonists of peroxisome proliferator-activated receptor gamma signaling (AID 588537; active means well fitted inhibition curve with a large enough effect in the signal ratio, with a control signal flat, not every such curve was filed as active; the % refers to the signal ratio;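 further: reporter cells co-stimulated with 50 nM rosiglitazone agonist during compound treatment; % of control where 0% means no effect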); details: HEK293 PPARg-UAS-bla, beta-lactamase ratio, antagonist mode; series mostly up to 76.8 µM
In short: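 Antagonist-mode β-lactamase reporter screen run as a titration series. HEK293 PPARγ-UAS-bla cells are stimulated with rosiglitazone (50 nM final) for 16 h, then CCF4 is read at 460/530 nm. Data are scaled between DMSO and rosiglitazone and fitted to the Hill equation.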

[20] = S16 Schwann cell PMP22 intronic element firefly luciferase assay (AID 624032; active means well fitted curve in the direction sought with a large enough effect; an effect the other way counts as inactive or inconclusive;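 further: plate controls were DMSO for no effect and PTC124 positive control mean for full effect; nearly all actives have a fitted effect of over 30% in size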); details: S16 rat Schwann cells, PMP22 element FLuc, 24 h; series mostly up to 57.5 µM
In short: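 Luciferase reporter of PMP22 intronic-element expression in stably transfected S16 rat Schwann cells, read by ONE-Glo luminescence after 24 h compound exposure at 37 C. Activity scaled between DMSO (0%) and positive-control PTC124; concentration-effect curves quality-classified.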

Glucocorticoid receptor (Homo sapiens), sequence (P04150 whole entry, looked up): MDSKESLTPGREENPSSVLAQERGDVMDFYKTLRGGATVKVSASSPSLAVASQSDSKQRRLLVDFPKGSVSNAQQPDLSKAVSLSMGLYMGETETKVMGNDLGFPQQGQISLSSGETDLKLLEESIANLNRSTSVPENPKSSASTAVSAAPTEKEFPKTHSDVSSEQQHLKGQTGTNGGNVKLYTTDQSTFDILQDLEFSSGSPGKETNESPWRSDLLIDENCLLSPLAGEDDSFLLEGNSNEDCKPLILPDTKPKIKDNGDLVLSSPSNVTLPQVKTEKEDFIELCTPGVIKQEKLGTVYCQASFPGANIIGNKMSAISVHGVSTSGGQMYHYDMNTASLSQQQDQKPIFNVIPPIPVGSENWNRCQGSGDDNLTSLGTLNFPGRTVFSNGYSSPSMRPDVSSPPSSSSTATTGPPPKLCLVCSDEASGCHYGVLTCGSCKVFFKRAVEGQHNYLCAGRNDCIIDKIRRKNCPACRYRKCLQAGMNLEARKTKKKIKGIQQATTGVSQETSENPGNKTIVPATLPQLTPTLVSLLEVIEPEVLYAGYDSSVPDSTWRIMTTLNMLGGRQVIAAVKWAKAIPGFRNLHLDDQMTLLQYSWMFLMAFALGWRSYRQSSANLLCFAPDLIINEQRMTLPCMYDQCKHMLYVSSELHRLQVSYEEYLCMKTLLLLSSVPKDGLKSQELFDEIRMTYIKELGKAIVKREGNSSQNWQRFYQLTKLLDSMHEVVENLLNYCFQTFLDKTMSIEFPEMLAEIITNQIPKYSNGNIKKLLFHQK
Voltage-gated inwardly rectifying potassium channel KCNH2 (Homo sapiens), sequence (Q12809 whole entry, looked up): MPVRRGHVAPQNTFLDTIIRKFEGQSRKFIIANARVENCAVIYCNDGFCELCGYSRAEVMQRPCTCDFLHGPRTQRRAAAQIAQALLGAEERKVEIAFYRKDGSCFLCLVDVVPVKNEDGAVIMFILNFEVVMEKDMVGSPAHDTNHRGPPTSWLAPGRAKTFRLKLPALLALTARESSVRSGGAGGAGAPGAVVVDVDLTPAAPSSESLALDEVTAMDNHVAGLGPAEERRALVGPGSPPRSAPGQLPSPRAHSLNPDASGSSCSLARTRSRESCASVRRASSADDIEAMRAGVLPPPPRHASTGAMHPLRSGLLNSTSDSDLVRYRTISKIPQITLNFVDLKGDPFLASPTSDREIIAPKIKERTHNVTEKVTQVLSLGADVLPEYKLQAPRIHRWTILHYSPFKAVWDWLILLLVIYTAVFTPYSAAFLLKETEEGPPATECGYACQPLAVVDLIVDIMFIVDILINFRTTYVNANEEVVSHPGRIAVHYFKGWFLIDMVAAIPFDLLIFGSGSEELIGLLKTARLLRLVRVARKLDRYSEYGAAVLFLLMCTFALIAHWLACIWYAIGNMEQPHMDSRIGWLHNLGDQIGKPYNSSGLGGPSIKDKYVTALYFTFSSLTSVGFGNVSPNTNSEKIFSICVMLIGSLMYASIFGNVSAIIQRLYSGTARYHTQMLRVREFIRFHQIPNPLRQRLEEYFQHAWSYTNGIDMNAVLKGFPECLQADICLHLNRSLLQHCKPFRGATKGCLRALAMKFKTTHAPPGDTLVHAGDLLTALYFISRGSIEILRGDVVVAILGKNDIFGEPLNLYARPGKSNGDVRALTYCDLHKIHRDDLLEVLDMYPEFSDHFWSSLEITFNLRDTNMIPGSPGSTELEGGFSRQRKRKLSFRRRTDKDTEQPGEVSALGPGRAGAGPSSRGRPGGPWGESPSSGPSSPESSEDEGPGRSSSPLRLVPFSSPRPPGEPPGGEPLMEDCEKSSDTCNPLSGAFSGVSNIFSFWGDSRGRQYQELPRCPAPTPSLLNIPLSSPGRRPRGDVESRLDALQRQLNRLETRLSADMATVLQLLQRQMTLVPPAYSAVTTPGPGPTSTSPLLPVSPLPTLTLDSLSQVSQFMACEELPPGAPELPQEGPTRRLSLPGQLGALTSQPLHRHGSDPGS
Luciferin 4-monooxygenase (Photinus pyralis), sequence (P08659 whole entry, looked up): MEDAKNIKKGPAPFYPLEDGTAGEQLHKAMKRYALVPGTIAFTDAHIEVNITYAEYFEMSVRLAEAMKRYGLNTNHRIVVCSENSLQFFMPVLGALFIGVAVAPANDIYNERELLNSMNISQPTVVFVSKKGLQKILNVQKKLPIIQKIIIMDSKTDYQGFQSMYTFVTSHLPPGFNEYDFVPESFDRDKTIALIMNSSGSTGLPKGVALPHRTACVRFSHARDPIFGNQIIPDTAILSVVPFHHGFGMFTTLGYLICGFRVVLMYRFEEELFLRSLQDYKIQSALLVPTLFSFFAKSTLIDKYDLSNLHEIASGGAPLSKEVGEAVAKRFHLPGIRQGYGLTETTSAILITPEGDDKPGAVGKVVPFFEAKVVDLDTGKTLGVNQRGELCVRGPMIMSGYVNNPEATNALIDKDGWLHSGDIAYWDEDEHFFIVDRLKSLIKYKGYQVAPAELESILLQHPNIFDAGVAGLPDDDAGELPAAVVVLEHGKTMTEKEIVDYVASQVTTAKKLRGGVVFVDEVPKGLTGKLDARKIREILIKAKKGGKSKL
Retinoic acid receptor RXR-alpha (Homo sapiens), sequence (P19793 whole entry, looked up): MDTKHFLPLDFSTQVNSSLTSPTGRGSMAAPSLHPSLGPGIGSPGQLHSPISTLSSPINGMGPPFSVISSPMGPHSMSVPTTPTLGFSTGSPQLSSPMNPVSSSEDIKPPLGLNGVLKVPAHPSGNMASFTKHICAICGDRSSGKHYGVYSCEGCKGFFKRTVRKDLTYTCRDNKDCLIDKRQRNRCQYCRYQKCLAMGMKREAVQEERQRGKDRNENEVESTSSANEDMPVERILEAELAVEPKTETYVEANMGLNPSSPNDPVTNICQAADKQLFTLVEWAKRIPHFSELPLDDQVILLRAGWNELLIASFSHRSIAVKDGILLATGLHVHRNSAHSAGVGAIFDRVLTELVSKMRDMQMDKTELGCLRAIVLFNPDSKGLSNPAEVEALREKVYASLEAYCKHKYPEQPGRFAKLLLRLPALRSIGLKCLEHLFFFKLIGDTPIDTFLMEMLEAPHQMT
Glutaminase kidney isoform, mitochondrial (Homo sapiens), sequence (O94925 whole entry, looked up, canonical isoform): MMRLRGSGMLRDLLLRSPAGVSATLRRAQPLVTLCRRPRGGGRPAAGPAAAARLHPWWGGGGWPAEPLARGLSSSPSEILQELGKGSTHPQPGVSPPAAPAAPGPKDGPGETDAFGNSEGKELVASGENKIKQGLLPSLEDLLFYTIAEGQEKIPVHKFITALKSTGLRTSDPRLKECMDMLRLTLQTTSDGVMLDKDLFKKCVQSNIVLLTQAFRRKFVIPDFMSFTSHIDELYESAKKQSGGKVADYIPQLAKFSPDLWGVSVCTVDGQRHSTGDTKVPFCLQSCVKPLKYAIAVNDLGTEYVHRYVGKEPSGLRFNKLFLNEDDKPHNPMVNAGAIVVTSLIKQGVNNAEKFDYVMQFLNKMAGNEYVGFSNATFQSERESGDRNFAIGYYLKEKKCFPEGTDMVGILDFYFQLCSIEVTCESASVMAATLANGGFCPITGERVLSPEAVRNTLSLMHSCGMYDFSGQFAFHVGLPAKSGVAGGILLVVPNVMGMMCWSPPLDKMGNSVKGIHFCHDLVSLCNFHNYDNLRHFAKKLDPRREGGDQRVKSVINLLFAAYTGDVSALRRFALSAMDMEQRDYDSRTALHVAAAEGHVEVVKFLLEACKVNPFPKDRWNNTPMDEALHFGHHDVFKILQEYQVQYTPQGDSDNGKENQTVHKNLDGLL
Vitamin D3 receptor (Homo sapiens), sequence (P11473 whole entry, looked up): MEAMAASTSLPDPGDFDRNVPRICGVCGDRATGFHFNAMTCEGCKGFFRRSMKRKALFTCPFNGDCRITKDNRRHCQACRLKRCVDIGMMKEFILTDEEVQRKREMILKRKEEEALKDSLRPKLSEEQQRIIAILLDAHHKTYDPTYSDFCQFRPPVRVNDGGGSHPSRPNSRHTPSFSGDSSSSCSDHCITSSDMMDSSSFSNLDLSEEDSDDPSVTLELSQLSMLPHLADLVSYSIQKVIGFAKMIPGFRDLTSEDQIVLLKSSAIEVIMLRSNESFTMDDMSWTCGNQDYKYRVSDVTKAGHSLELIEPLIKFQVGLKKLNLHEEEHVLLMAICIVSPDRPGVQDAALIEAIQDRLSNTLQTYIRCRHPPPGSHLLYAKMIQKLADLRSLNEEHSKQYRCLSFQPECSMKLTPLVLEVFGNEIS
Peroxisome proliferator-activated receptor gamma (Homo sapiens), sequence (P37231 whole entry, looked up): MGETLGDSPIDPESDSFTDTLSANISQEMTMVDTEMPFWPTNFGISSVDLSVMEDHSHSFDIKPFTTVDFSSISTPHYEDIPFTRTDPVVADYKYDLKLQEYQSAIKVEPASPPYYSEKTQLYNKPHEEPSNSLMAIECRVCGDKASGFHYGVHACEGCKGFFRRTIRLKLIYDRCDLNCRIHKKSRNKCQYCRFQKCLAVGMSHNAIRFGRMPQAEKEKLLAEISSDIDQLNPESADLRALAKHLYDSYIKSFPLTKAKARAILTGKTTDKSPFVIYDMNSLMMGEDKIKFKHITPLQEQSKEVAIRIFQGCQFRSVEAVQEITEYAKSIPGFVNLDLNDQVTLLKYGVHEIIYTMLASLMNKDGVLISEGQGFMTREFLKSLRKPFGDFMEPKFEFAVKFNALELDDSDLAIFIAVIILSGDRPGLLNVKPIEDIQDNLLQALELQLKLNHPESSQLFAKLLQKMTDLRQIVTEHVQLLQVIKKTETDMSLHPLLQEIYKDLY
Bile acid receptor (Homo sapiens), sequence (Q96RI1 whole entry, looked up): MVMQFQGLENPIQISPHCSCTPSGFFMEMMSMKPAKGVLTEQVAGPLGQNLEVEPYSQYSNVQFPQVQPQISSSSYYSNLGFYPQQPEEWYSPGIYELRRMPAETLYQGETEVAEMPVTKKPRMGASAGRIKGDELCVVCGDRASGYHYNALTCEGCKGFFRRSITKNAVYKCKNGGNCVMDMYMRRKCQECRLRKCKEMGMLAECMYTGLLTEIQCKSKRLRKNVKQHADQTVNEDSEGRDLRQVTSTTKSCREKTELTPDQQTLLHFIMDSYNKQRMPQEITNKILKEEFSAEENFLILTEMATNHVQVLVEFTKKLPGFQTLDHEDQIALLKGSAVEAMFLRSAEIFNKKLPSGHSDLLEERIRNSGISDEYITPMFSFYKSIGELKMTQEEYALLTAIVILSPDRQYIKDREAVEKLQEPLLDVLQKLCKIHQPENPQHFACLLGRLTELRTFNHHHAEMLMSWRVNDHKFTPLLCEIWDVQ

O=C(Nc1ccc([N+](=O)[O-])cc1Cl)c1cc(Cl)ccc1O
3.51%: max response [7]
inactive: activation [13] -5.17% | outcome [6] | Potency [10] | Potency [12]
active: Potency [8] 2.51 µM | Potency [11] 0.114 µM | Potency [14] 2.51 µM

COc1cc2c(c(OC)c1OC)-c1ccc(OC)c(=O)cc1[C@@H](NC(C)=O)CC2
inactive: outcome [4] | outcome [6] | Potency [10] | Potency [11] | Potency [15] | Potency [12]

CC1(C)O[C@H]2CC(=O)OC[C@]23[C@H]2CC[C@@]4(C)[C@H](c5ccoc5)OC(=O)[C@H]5O[C@]54[C@]2(C)C(=O)C[C@@H]13
inactive: Potency [10]

Cn1cnc2c1c(=O)[nH]c(=O)n2C
-1.33%: max response [17]
inactive: Potency [16] | activation [13] -4.06% | Potency [1] | outcome [18] | outcome [2] | Potency [19] | outcome [3] | outcome [4] | outcome [6] | max response [8] -5.33% | activity change % (negative = inhibition) [9] 8.64% | Potency [11] | Potency [15] | Potency [20] | Potency [14] | Potency [12]
-0.801%: max response [7]

Cc1cn([C@H]2C=C[C@@H](CO)O2)c(=O)[nH]c1=O
-1.05% and 0.328% and -3.51%: max response [7]
-12.5% and -2.44% and -13%: max response [5]
inactive: Potency [16] | outcome [18] | outcome [2] | Potency [19] | outcome [3] | outcome [4] | outcome [6] | max response [8] 0.606% and 10% and 8.08% | activity change % (negative = inhibition) [9] 3.32% and -6.39% | Potency [10] | Potency [11] | Potency [20] | Potency [12]
27.7% and 7.49%: max response [17]

COc1ccc2[nH]cc(CCNC(C)=O)c2c1
4.26% and -2.38% and 20.7%: max response [5]
inactive: Potency [16] | activation [13] -4.76% and 1.7% and -3.63% | Potency [1] | outcome [18] | outcome [2] | Potency [19] | outcome [3] | outcome [4] | outcome [6] | max response [8] 0.955% and -6.07% and -2.21% | activity change % (negative = inhibition) [9] -14% and 1.14% and 10.4% | Potency [10] | Potency [11] | Potency [20] | Potency [12]
15.5% and 6.29% and -2.26%: max response [7]
14.8% and 21.6% and 4.95%: max response [17]

Cn1c(=O)c2[nH]cnc2n(C)c1=O
inactive: Potency [16] | outcome [2] | outcome [6] | max response [8] -6.35% | activity change % (negative = inhibition) [9] -10.4% | Potency [11]
-3.21%: max response [7]
-12.6%: max response [5]

CN(C)CCOC(c1ccccc1)c1ccccc1
inactive: activation [13] -3.72% | Potency [1] | activity change % (negative = inhibition) [9] -3.52% | Potency [20]

NC(CO)C(=O)NNCc1ccc(O)c(O)c1O (stereo not drawn)
inactive: Potency [10]

CCC1(C)CC(=O)NC1=O (stereo not drawn)
inactive: Potency [10]

CC(C)(Oc1ccc(C2CC2(Cl)Cl)cc1)C(=O)O (stereo not drawn)
3.34%: max response [7]
inactive: activation [13] -2.49% | Potency [1] | outcome [18] | Potency [19] | outcome [3] | outcome [4] | outcome [6] | max response [8] -27.6% | activity change % (negative = inhibition) [9] -9.34% | Potency [10] | Potency [11] | Potency [20] | Potency [12]
-19.7%: max response [17]

Cc1ccc(-c2cc(C(F)(F)F)nn2-c2ccc(S(N)(=O)=O)cc2)cc1
inactive: activity change % (negative = inhibition) [9] 17.3% | Potency [11] | Potency [15] | Potency [14]

O=C(CCCN1CCC(O)(c2ccc(Cl)cc2)CC1)c1ccc(F)cc1
6.93%: max response [7]
inactive: Potency [16] | activation [13] -2.91% | Potency [1] | outcome [2] | Potency [19] | outcome [6] | max response [8] -32.4% | activity change % (negative = inhibition) [9] -36.9% | Potency [11] | Potency [12]
-1.31%: max response [5]

CCOC(=O)C(C)(C)Oc1ccc(Cl)cc1
-5.41%: max response [7]
-15.2%: max response [17]
inactive: Potency [16] | activation [13] -5.3% | Potency [1] | outcome [18] | outcome [2] | Potency [19] | outcome [3] | outcome [4] | outcome [6] | max response [8] 3.43% | activity change % (negative = inhibition) [9] 7.19% | Potency [10] | Potency [11] | Potency [20] | Potency [14] | Potency [12]
-9.24%: max response [5]
